Several values for one entry are separate records, joined by “and”; a condition that tells them apart may be missing. Equal values may be shown once. Results filed as inconclusive are left out. Some compounds were tested as several samples or in several runs, with calls that do not always agree. Activity calls are given as the source filed them. Rule for the calls: active = hit-call score of the fitted dose curve at least 0.9, where 1 is the maximum; inconclusive = response in the unintended direction; inactive = score below 0.9.
How the values were obtained:
[1] = biological target: rat Androgen Receptor (AR), Ar (gene 24208) (UniProt P15207); experiment: NVS_NR_rAR: NovaScreen (NVS) Nuclear Receptor Binding Assay for rat Androgen Receptor (AR) (AID 2283366)
Method: NVS_NR_rAR is a biochemical, single-readout assay that uses extracted gene-proteins from Testosterone pre-treated rat prostate in a tissue-based cell-free assay. Measurements were taken 18 hours after chemical dosing in a 96-well plate.NVS_NR_rAR is one of one assay component(s) measured or calculated from the NVS_NR_rAR assay. It is designed to make measurements of radioligand binding, a form of binding reporter, as detected with scintillation counting signals by Filter-based radiodetection technology.Data from the assay component NVS_NR_rAR was analyzed into 1 assay endpoint. This assay endpoint, NVS_NR_rAR, was analyzed in the positive analysis fitting direction relative to DMSO as the negative control and baseline of activity. Using a type of binding reporter, loss-of-signal activity can be used to understand changes in the binding as they relate to the gene Ar. Furthermore, this assay endpoint can be referred to as a primary readout, because the performed assay has only produced 1 assay endpoint. To generalize the intended target to other relatable targets, this assay endpoint is annotated to the nuclear receptor intended target family, where the subfamily is steroidal.
Binding assays used specific radioligands (tritiated, iodinated) with non-radioactive competitive displacement ligands in agonist or antagonist protocols (as indicated) and various reference compounds and inhibitors to titrate specific binding to receptors and transporters. Most enzyme assays (CYPs, kinases, phosphatases, proteases, HDACs) used recombinant protein and specific substrates (fluorescence mostly, some colorimetric and radioactive) and inhibitors, followed by a biochemical separation of substrate and product. All assays for the biochemical HTS were initially run in duplicate at a single concentration (10 uM for CYP450 assays and 25 uM for all others). […] Each assay was run with positive and negative controls, and concurrent controls on every plate. The follow-up (secondary) screen tested active chemical-pairs in concentration series, as well as a few additional assays not tested in the primary screen, some selected negative inactives, and several cases re-run in the concentration series for confirmatory purposes.

[2] = biological target: human Adenosine Transporter (Adot), SLC29A1 (gene 2030) (UniProt Q99808); experiment: NVS_TR_hAdoT: NovaScreen (NVS) Transporter Assay for human Adenosine Transporter (Adot) (AID 2283368)
In short: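 Binding displacement on U937 extracted protein, read 1 h post-dose by filtration and scintillation counting. Primary duplicate test at 25 uM, then singleton concentration series with 50 uM top; DMSO baseline.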

[3] = biological target: Peroxisome proliferator-activated receptor gamma (Homo sapiens) (UniProt P37231); experiment: NVS_NR_hPPARg: NovaScreen (NVS) Nuclear Receptor Binding Assay for human Peroxisome Proliferator-activated Receptor gamma (PPARg) (AID 2283370)
In short: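 Cell-free fluorescence polarization binding to human PPARg protein, read 2 h after dosing. Primary screen in duplicate at 25 uM, actives followed in concentration series; loss of signal relative to DMSO scored.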

[4] = biological target: human Dopamine Transporter (DAT), SLC6A3 (gene 6531) (UniProt Q01959); experiment: NVS_TR_hDAT: NovaScreen (NVS) Transporter Assay for human Dopamine Transporter (DAT) (AID 2283374);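 note: activity means loss of bound radioligand signal relative to DMSO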
In short: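 Extracted human SLC6A3 protein incubated 1 h with radioligand and test chemical; bound fraction separated on filters and counted. Single 25 uM duplicate screen preceded concentration-response follow-up; positive and negative controls on every plate.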

[5] = test system: rat Norepinephrine Transporter (NET), gene 83511; experiment: NVS_TR_rNET: NovaScreen (NVS) Transporter Assay for rat Norepinephrine Transporter (NET) (AID 2283373)
In short: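 Competitive radioligand displacement at the rat NET using forebrain membrane preparations, 1 h incubation, filter-based scintillation readout. Primary testing in duplicate at a single 25 uM concentration; confirmed actives retested across concentrations.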

[6] = test system: guinea pig Dopamine Transporter (DAT), gene 100714898; experiment: NVS_TR_gDAT: NovaScreen (NVS) Transporter Assay for guinea pig Dopamine Transporter (DAT) (AID 2283369);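 note: active compounds lower bound radioligand signal relative to DMSO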
In short: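 Guinea pig striatal membranes, cell-free radioligand binding with filter-based scintillation counting, read 2 h after dosing. Loss of signal versus DMSO baseline; single-concentration primary (25 uM) then concentration-response up to 50 uM.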

[7] = biological target: human Serotonin Transporter (SERT), SLC6A4 (gene 6532) (UniProt P31645); experiment: NVS_TR_hSERT: NovaScreen (NVS) Transporter Assay for human Serotonin Transporter (SERT) (AID 2283372)
In short: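 Human platelet membrane preparation; displacement of radioligand from serotonin transporter measured after 1 h by filtration and scintillation counting. Single 25 uM duplicate screen, then concentration series for actives, with DMSO as negative baseline.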

[8] = biological target: rat Serotonin Transporter (SERT), Slc6a4 (gene 25553) (UniProt P31652); experiment: NVS_TR_rSERT: NovaScreen (NVS) Transporter Assay for rat Serotonin Transporter (SERT) (AID 2283375)
In short: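 Rat forebrain membranes; radioligand displacement at SERT read by filter-based scintillation counting, 1 h after dosing. Screened in duplicate at 25 uM, actives then run in concentration series; loss of signal versus DMSO baseline.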

[9] = biological target: Norway rat Vesicular Monoamine Transporter (VMAT2), neurotransmitter transporter, Slc18a2 (gene 25549) (UniProt Q01827); experiment: NVS_TR_rVMAT2: NovaScreen (NVS) Transporter Assay for Norway rat Vesicular Monoamine Transporter (VMAT2), neurotransmitter transporter (AID 2283376);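 note: actives lower the bound radioligand signal below the DMSO level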
In short: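 Binding endpoint from rat forebrain tissue, cell-free; 1 h incubation; filtered radioligand counted; 25 uM duplicate primary then dose series; DMSO negative control.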

[10] = biological target: guinea pig Sigma Receptor, Non-selective Binding, SIGMAR1 (gene 100135589) (UniProt Q60492); experiment: NVS_OR_gSIGMA_NonSelective: NovaScreen (NVS) Nuclear Receptor Binding Assay for guinea pig Sigma Receptor, Non-selective Binding (AID 2283367)
In short: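 Test chemicals were screened in duplicate at 25 uM, then in concentration series if active, against radioligand binding to guinea pig brain membranes; filtration and scintillation counting at 1 h measured remaining bound ligand.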

Sequence of Peroxisome proliferator-activated receptor gamma (Homo sapiens) (P37231 whole entry, looked up): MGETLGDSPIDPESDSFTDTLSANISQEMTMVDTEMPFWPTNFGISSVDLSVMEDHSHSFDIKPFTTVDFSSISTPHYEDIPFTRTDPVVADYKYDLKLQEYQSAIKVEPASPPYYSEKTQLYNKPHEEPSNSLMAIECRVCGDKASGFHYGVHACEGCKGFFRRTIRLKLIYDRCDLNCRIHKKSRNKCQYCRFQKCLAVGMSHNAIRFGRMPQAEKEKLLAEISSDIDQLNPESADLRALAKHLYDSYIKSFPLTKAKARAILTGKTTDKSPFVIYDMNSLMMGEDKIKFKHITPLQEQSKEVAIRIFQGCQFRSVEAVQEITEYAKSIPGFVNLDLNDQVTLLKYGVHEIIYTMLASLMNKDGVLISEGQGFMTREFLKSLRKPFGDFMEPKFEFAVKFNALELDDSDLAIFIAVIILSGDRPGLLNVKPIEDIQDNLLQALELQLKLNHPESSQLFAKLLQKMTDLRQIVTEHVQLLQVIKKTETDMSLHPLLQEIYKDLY
Sequence of human Serotonin Transporter (SERT), SLC6A4 (gene 6532) (P31645 whole entry, looked up): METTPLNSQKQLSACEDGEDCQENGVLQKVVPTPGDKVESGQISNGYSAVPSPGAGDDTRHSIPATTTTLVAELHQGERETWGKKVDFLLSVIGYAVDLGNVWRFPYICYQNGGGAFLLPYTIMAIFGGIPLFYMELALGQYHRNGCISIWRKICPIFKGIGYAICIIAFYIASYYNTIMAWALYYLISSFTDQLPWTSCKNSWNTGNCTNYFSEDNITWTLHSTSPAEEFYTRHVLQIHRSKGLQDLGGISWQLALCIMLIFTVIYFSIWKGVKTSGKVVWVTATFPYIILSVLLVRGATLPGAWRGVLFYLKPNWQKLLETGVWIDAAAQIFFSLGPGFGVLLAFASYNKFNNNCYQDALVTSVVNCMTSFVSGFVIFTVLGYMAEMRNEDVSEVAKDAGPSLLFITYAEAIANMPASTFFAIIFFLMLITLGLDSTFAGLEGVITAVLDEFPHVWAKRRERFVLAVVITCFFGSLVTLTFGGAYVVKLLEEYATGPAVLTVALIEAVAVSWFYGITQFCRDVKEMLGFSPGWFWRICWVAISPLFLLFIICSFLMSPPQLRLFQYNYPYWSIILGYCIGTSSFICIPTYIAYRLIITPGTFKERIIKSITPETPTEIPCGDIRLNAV
Sequence of Norway rat Vesicular Monoamine Transporter (VMAT2), neurotransmitter transporter, Slc18a2 (gene 25549) (Q01827 whole entry, looked up): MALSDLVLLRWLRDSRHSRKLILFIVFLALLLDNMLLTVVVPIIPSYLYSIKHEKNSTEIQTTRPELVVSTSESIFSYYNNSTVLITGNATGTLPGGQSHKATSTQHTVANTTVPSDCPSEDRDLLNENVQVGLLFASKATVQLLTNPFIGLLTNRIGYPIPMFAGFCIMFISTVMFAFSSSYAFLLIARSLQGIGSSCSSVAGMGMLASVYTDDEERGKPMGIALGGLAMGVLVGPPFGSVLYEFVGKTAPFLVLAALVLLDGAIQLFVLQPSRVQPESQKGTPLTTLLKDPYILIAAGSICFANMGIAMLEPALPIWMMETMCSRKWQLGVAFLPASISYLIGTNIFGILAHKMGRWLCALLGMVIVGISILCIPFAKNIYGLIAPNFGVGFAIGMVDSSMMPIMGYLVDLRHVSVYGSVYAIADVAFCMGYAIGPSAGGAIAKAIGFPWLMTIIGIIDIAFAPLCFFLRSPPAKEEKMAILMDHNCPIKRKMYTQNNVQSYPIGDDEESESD
Sequence of rat Serotonin Transporter (SERT), Slc6a4 (gene 25553) (P31652 whole entry, looked up): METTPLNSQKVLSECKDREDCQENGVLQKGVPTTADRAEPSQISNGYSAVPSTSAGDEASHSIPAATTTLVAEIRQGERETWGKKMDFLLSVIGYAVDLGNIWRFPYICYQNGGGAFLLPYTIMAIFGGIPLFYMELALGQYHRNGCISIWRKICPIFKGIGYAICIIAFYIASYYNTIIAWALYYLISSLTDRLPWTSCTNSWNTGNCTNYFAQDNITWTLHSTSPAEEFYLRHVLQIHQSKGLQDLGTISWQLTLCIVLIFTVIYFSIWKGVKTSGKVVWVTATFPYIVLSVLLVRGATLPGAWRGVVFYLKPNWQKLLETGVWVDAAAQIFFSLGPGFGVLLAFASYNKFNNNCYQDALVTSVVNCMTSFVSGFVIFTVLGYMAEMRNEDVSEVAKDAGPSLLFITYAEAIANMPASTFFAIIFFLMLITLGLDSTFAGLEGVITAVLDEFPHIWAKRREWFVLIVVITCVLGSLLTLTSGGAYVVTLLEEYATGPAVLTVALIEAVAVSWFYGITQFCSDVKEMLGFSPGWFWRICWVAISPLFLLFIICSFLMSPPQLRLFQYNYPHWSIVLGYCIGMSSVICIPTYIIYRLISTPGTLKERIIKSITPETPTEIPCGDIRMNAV
Sequence of guinea pig Sigma Receptor, Non-selective Binding, SIGMAR1 (gene 100135589) (Q60492 whole entry, looked up): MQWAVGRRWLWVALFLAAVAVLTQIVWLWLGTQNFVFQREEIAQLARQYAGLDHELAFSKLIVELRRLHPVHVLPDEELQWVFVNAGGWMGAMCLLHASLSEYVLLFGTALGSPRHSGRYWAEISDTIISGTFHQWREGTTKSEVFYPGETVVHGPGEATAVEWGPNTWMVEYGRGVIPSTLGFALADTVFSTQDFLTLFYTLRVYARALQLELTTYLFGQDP
Sequence of rat Androgen Receptor (AR), Ar (gene 24208) (P15207 whole entry, looked up): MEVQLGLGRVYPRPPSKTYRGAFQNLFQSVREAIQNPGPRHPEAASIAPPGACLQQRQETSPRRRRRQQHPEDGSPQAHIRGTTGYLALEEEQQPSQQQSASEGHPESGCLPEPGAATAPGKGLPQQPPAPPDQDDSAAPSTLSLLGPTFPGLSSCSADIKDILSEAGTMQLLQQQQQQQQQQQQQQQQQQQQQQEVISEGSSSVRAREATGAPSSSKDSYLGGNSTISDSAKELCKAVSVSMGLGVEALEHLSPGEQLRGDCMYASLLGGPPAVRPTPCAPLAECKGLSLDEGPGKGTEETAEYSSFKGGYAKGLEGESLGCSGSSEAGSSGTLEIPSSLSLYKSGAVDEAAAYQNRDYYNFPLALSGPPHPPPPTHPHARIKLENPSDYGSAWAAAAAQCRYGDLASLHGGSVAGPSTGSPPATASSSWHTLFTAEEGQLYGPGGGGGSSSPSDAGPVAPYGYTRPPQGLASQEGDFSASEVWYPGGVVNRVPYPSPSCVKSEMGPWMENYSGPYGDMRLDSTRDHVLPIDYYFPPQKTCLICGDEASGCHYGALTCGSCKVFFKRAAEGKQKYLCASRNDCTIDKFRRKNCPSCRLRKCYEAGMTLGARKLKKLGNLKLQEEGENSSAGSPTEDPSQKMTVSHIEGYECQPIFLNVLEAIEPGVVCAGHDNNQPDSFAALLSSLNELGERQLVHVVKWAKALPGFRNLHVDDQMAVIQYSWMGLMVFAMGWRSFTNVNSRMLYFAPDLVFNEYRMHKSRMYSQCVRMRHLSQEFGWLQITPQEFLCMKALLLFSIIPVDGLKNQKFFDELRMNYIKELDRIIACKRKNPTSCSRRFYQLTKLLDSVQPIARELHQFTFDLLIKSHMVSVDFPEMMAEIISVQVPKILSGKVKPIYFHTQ
Sequence of human Dopamine Transporter (DAT), SLC6A3 (gene 6531) (Q01959 whole entry, looked up): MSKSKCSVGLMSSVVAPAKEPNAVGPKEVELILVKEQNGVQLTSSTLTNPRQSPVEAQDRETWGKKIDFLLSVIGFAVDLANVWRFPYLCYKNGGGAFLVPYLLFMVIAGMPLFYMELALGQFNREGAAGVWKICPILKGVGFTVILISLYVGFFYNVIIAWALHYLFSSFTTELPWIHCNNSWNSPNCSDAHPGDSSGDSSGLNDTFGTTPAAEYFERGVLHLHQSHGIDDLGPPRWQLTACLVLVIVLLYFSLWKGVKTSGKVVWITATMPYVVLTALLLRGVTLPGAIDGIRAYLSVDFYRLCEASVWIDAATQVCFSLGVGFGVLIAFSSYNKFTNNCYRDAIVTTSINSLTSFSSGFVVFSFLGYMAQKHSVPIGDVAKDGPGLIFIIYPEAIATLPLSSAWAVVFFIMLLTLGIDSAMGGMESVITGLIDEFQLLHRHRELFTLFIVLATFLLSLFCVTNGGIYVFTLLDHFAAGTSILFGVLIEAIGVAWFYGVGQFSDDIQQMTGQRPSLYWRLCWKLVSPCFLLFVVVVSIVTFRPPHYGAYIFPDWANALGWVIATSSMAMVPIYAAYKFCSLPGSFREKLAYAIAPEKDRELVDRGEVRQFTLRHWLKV
Sequence of human Adenosine Transporter (Adot), SLC29A1 (gene 2030) (Q99808 whole entry, looked up): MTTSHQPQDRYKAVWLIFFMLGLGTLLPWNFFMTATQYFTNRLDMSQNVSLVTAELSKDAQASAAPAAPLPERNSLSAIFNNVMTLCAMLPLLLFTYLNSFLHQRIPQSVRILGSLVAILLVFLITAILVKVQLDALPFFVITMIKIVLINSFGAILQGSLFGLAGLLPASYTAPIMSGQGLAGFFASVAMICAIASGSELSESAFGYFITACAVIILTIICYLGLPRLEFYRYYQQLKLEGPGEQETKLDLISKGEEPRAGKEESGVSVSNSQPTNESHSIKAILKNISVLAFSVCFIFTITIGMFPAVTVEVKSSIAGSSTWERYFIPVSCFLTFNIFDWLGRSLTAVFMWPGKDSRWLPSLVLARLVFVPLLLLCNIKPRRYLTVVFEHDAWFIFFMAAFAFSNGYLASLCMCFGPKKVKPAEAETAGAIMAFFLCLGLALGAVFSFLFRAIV

`CO/C=C(/C(=O)OC)c1ccccc1Oc1cc(Oc2ccccc2C#N)ncn1` was tested, and the outcome [1] was “inactive”, the outcome [2] was “inactive” and the outcome [3] was “inactive”. For the same compound, the outcome [4] was “inactive”.

In the case of `Oc1ccccc1-c1ccccc1`, the outcome [3] is reported as “inactive” and the outcome [5] is reported as “inactive”.

With `CCCCOC(=O)c1ccccc1C(=O)OCCCC` the AC50 [6] was 19.5 µM (active), the outcome [6] was “inactive” and the outcome [3] was “inactive”. The outcome [4] was “inactive”.

For `CC1=C(C(=O)Nc2ccccc2)SCCO1`, the AC50 [6] was 13.9 µM (active), the AC50 [5] was 8.37 µM (active) and the AC50 [4] was 9.69 µM (active).

In the case of `COc1nc(C)nc(NC(=O)NS(=O)(=O)c2ccccc2CCC(F)(F)F)n1`, the AC50 [2] is reported as 0.0855 µM (active), the outcome [2] is reported as “inactive” and the outcome [3] is reported as “inactive”. The outcome [7] was “inactive” and the outcome [8] was “inactive”.

In the case of `CCCCC(CC)COC(=O)c1ccccc1C(=O)OCC(CC)CCCC` (centres undefined), the outcome [3] is reported as “inactive” and the outcome [9] is reported as “inactive”.

With `O=C(O)COc1nc(Cl)c(Cl)cc1Cl` the outcome [3] was “inactive”.

In the case of `C=CCC1=C(C)C(OC(=O)C2C(C=C(C)C)C2(C)C)CC1=O` (centres undefined), the AC50 [6] is reported as 26.2 µM (active), the outcome [6] is reported as “inactive” and the AC50 [3] is reported as 39.1 µM (active). The outcome [3] was “inactive”, the AC50 [4] was 7.76 µM (active) and 487 nM (active) and 23.7 µM (active) and the outcome [4] was “inactive”.

For `OC(c1ccc(Cl)cc1)(c1cncnc1)c1ccccc1Cl` (centres undefined), the outcome [10] was “inactive” and the AC50 [4] was 0.944 µM (active).

With `CCOC(=O)CC(SP(=S)(OC)OC)C(=O)OCC` (centres undefined) the outcome [1] was “inactive”, the AC50 [10] was 11.4 µM (active) and the outcome [3] was “inactive”.

In the case of `N#Cc1nn(-c2c(Cl)cc(C(F)(F)F)cc2Cl)c(N)c1S(=O)C(F)(F)F` (centres undefined), the outcome [10] is reported as “inactive” and the outcome [3] is reported as “inactive”.

With `COc1ccc(C(c2ccc(OC)cc2)C(Cl)(Cl)Cl)cc1` the AC50 [6] was 14 µM (active), the outcome [3] was “inactive” and the outcome [4] was “inactive”. For the same compound, the outcome [9] was “inactive”.

In the case of `CCCCNC(=O)n1c(NC(=O)OC)nc2ccccc21`, the outcome [5] is reported as “inactive”.

In the case of `Cc1cc(Cl)ccc1OCC(=O)O`, the outcome [3] is reported as “inactive”, the outcome [7] is reported as “inactive” and the outcome [8] is reported as “inactive”.

With `CCNc1nc(Cl)nc(NCC)n1` the outcome [3] was “inactive”.

`CNC(=S)S` was tested, and the outcome [10] was “inactive”.

`CCCC1COC(Cn2cncn2)(c2ccc(Cl)cc2Cl)O1` (centres undefined) was tested, and the outcome [1] was “inactive”, the AC50 [10] was 25 µM (active) and the outcome [3] was “inactive”.

With `CCNc1nc(Cl)nc(NC(C)C)n1` the outcome [3] was “inactive”.

For `COC(=O)c1ccccc1C(=O)OC`, the outcome [3] was “inactive”.

For `N#CC(CCc1ccc(Cl)cc1)(Cn1cncn1)c1ccccc1` (centres undefined), the outcome [1] was “inactive”, the outcome [2] was “inactive” and the AC50 [4] was 7.06 µM (active).

With `CCc1nn(C)c(C(=O)NCc2ccc(C(C)(C)C)cc2)c1Cl` the AC50 [10] was 16.2 µM (active) and the AC50 [4] was 6.22 µM (active).

With `COC(=O)C(C)Oc1ccc(Oc2ccc(Cl)cc2Cl)cc1` (centres undefined) the outcome [6] was “inactive”, the AC50 [4] was 14.2 µM (active) and the outcome [4] was “inactive”.

For `CCCCNC(=O)OCC#CI`, the outcome [3] was “inactive” and the AC50 [9] was 1.59 µM (active) and 4.96 µM (active).

With `CON(C)C(=O)Nc1ccc(Cl)c(Cl)c1` the AC50 [10] was 12 µM (active), the outcome [3] was “inactive” and the AC50 [4] was 13.4 µM (active).

`CCCN(CCC)c1c([N+](=O)[O-])cc(S(N)(=O)=O)cc1[N+](=O)[O-]` was tested, and the AC50 [3] was 0.0071 µM (active) and the outcome [3] was “inactive”.

In the case of `COc1cnc(OC)n2nc(NS(=O)(=O)c3c(OCC(F)F)cccc3C(F)(F)F)nc12`, the outcome [3] is reported as “inactive”.

With `CC1COC(Cn2cncn2)(c2ccc(Oc3ccc(Cl)cc3)cc2Cl)O1` (centres undefined) the AC50 [10] was 1.27 µM (active), the AC50 [6] was 12.3 µM (active) and the AC50 [4] was 2.93 µM (active). For the same compound, the outcome [9] was “inactive”.

In the case of `Cc1c(F)c(F)c(COC(=O)C2C(/C=C(\Cl)C(F)(F)F)C2(C)C)c(F)c1F` (centres undefined), the AC50 [4] is reported as 8.33 µM (active).

With `Fc1ccc(Oc2ccnc3cc(Cl)cc(Cl)c23)cc1` the AC50 [6] was 13.8 µM (active) and the AC50 [4] was 9.77 µM (active).

For `COP(N)(=O)SC` (centres undefined), the outcome [3] was “inactive”.

For `Cc1ccc(-c2c(Cl)nc(C#N)n2S(=O)(=O)N(C)C)cc1`, the outcome [3] was “inactive”.

`O=C(Nc1ccccc1)Nc1ccnc(Cl)c1` was tested, and the outcome [7] was “inactive”, the outcome [8] was “inactive” and the AC50 [9] was 6.12 µM (active).

`C=CC1(C)OC(=O)N(c2cc(Cl)cc(Cl)c2)C1=O` (centres undefined) was tested, and the outcome [3] was “inactive”.

`C=CCC1=C(C)[C@@H](OC(=O)[C@@H]2[C@@H](C=C(C)C)C2(C)C)CC1=O` was tested, and the AC50 [10] was 37.4 µM (active), the AC50 [6] was 20.3 µM (active) and the AC50 [4] was 18.6 µM (active).

`C#CCOS(=O)OC1CCCCC1Oc1ccc(C(C)(C)C)cc1` (centres undefined) was tested, and the AC50 [6] was 15.6 µM (active), the outcome [3] was “inactive” and the AC50 [4] was 9.17 µM (active).

`COc1nc(NC(C)C)nc(NC(C)C)n1` was tested, and the outcome [7] was “inactive” and the outcome [8] was “inactive”.

In the case of `CCOc1cc(Oc2ccc(C(F)(F)F)cc2Cl)ccc1[N+](=O)[O-]`, the AC50 [4] is reported as 6.37 µM (active).

With `CCON=C(CC)C1=C(O)CC(c2c(C)cc(C)cc2C)CC1=O` (centres undefined) the outcome [10] was “inactive”.

With `CCOC(=O)C(Cl)Cc1cc(-n2nc(C)n(C(F)F)c2=O)c(F)cc1Cl` (centres undefined) the outcome [9] was “inactive”.
